# Experimental data: PubChem BioAssay AID493192 (National Center for Advancing Translational Sciences (NCATS), 2011)
# Records with an inconclusive call do not appear. Entries that show only a call come without a potency. The source made the active and inactive calls. Calls come from the whole dose curve; as a rule, active = well fitted activation curve with a large enough effect; inconclusive = small, poorly fitted or top-dose-only effect; inactive = no such curve, though single readings can be large or run the other way.
# Assay: qHTS Assay for Identifying a Potential Treatment of Ataxia-Telangiectasia: Hit Validation;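 note: phospho-KAP1 level by AlphaLISA as a proxy for ATM-like kinase activity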
# Conditions: Ataxia-telangiectasia cell-based hit validation qHTS, in ATM-null A-T patient fibroblasts; series mostly up to 76.9 µM
# Summary of the method: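 hTERT-immortalized A-T patient fibroblasts (F2112) were dosed at up to 76.7 uM final for 60 min at 37C. After a further 30 min incubation, cells were lysed, and phospho-KAP1 was detected by AlphaLISA after 6 hr at 25C.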
# Potency is the fitted concentration of half-maximal effect.
row,SMILES,Potency
1,CC(=O)c1sc2nc(C)c3c(c2c1N)CCCC3,inactive
2,O=C(CSc1nnc(CNC(=O)c2ccccc2)o1)NCCc1ccccc1,inactive
3,O=C(c1nn2c(C(F)(F)F)cc(-c3ccc(F)cc3)nc2c1Cl)N1CCOCC1,inactive
4,COc1ccc2c(c1)cc(C(=O)N[C@H](C(=O)N1CCC(C(=O)O)CC1)C(C)C)n2C,inactive
5,COc1ccccc1[C@H]1C(c2cccc(Cl)c2)=NN(c2ccccc2)[C@@H]1CO,inactive
6,C[C@H](NC(=O)OC(C)(C)C)C(=O)NCC1CCC(C(=O)N[C@@H](Cc2ccccc2)C(=O)O)CC1 (stereo partly drawn),inactive
7,COc1ccc(C2(C)CC(C)(C)Nc3ccccc32)cc1 (stereo not drawn),inactive
8,O=C(O)c1ccc(C2Nc3ccccc3C(=O)N2Cc2ccccc2)cc1 (stereo not drawn),inactive
9,CC(C)(C)C1CCC2(CC1)SCC(=O)N2c1ccccc1 (stereo not drawn),inactive
10,CC(C)C1CC(CCN)(c2ccccc2)CCO1 (stereo not drawn),inactive
11,Cc1ccc2c(c1)sc(=NC(=O)C1CC1)n2C,18.4 µM (active)
12,COc1ccccc1S(=O)(=O)Nc1ccc(-c2nnc3n2CCCCC3)cc1,inactive
13,COc1ccccc1NC(=O)C1CCCN(S(=O)(=O)c2ccc(-n3cnnn3)cc2)C1 (stereo not drawn),inactive
14,CCn1c(SCc2cccc(F)c2)nnc1-c1ccncc1,inactive
15,C=CCC(CC)C(=O)NC(=O)N1CCCc2ccccc21 (stereo not drawn),inactive
16,COc1cc(/C=C2\CCOC2=O)cc(OC)c1OC,inactive
17,CCOC(=O)C1CCN(C(=O)c2cc3cc(Cl)ccc3[nH]2)CC1,inactive
18,COc1ccc(-n2c(=S)[nH]c3ccccc3c2=S)cc1,inactive
